These results are taken from PMC4336329 (PLoS ONE, 2015).

The campaign covered roughly 310,000 compounds. About 14,000 (4.5%) showed an effect of 50% or more. The effect is printed as a negative number. The sample holds strong results, similar compounds and a random draw of the others, so the mix is not that of the screen.
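Also: peak tail current of the secondary pulse compared with the same well before compound.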

The target of this assay is human ether-à-go-go-related gene (hERG) potassium channel (human, UniProt Q12809). As to the kind of experiment: primary screen, population patch clamp on CHO cells stably expressing hERG; higher = less effect of the substance.
human ether-à-go-go-related gene (hERG) potassium channel, sequence (Q12809 whole entry, looked up): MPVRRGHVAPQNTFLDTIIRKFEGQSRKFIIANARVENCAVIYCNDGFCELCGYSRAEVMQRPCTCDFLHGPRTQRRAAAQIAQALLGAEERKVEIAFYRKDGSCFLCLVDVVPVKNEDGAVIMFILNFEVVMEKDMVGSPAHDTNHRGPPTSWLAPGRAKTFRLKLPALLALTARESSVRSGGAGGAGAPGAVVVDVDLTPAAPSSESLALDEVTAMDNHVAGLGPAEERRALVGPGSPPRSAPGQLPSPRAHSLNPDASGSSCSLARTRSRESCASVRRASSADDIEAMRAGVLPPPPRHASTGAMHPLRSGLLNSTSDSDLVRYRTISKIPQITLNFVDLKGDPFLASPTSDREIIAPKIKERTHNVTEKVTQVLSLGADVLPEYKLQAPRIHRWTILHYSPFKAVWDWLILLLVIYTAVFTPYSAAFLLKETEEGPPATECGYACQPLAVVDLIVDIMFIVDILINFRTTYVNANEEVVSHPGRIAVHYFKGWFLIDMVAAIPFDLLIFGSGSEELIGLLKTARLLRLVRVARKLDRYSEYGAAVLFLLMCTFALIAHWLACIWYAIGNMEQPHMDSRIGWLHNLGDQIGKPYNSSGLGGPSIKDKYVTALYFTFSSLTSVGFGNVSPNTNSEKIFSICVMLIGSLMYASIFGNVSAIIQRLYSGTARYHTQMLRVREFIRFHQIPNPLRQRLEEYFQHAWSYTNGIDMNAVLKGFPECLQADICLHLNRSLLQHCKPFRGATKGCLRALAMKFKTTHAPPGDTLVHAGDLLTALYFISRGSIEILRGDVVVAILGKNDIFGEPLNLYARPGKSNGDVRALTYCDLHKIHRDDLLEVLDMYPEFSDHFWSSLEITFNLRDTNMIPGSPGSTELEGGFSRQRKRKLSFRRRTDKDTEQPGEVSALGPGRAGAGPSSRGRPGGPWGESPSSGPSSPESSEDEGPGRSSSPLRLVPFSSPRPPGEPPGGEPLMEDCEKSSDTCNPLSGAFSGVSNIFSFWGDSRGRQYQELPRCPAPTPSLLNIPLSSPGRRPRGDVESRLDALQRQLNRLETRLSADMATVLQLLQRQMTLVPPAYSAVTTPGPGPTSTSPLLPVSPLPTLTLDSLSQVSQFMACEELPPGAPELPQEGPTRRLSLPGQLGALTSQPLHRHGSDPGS
Consider `Cc1ccccc1C(=O)N1CCC(C(=O)N(C)CCOc2ccccc2)CC1`, for which the “hERG current change (%, negative = inhibition) at 10uM” value is given as 9.06%.

`COc1ccc(CCNC(=O)Cn2c(=O)n(CC3CCCO3)c(=O)c3ccccc32)cc1OC` (stereo not shown): the “hERG current change (%, negative = inhibition) at 10uM” value is -0.738%.

Regarding `COC(=O)CN1C(c2cccc(Cl)c2)=Nc2ccc(Cl)cc2C1c1ccccc1` (stereo not shown), the “hERG current change (%, negative = inhibition) at 10uM” value turned out to be 1.61%.

Regarding `CC(=O)Nc1cc(NC(C)=O)cc(-c2nc3ccccc3[nH]2)c1`, the “hERG current change (%, negative = inhibition) at 10uM” value is reported as 3.84%.

On to `CCOc1ccc(-c2nnc(-c3ccccc3)n2-c2ccccc2)cc1`, for which the “hERG current change (%, negative = inhibition) at 10uM” value is -18.8%.

Take `COC(=O)c1ccc2c(=O)n(Cc3ccc4c(c3)OCO4)c(=S)[nH]c2c1`: the “hERG current change (%, negative = inhibition) at 10uM” value worked out at 16.3%.

For the molecule `O=[N+]([O-])c1cc(S(=O)(=O)/N=C(/c2ccccc2)N2CCOCC2)ccc1Cl`, the “hERG current change (%, negative = inhibition) at 10uM” value was -23.9%.

Turning to `N=c1c(C(=O)NCC2CCCO2)cc2c(=O)n3ccccc3nc2n1Cc1ccccc1Cl` (stereo not shown), the “hERG current change (%, negative = inhibition) at 10uM” value is given as -67.9%.

For the molecule `Cc1n[nH]c(=O)c2c(NC(=O)CSc3nc4ccccc4c(=O)n3C(C)C)oc(C)c12`, the “hERG current change (%, negative = inhibition) at 10uM” value is -27%.

Consider `Cn1cc(Cl)c(-c2nc3ccccc3[nH]2)n1`, for which the “hERG current change (%, negative = inhibition) at 10uM” value was -1.45%.

With `O=C(O)c1cc2n(n1)CCN(Cc1ccccc1Cl)C2=O`, the “hERG current change (%, negative = inhibition) at 10uM” value is 8.71%.

`COCCCNC(=O)CN(c1ccc(Cl)c(Cl)c1)S(C)(=O)=O`: the “hERG current change (%, negative = inhibition) at 10uM” value is listed as -10.9%.

In the case of `CCC(=O)c1ccc(OCC(=O)N(Cc2nnc(-c3ccccc3Cl)o2)C2CC2)cc1`, the “hERG current change (%, negative = inhibition) at 10uM” value is -67.2%.

For `O=S(=O)(c1ccc(Cl)cc1)N1CCN(CCc2ccccc2)CC1`, the “hERG current change (%, negative = inhibition) at 10uM” value is on record as -3.7%.

Turning to `COc1ccc(NC(=O)Nc2ccc3nccnc3c2)cc1`, the “hERG current change (%, negative = inhibition) at 10uM” value is 2.71%.

Turning to `COc1ccc(C2C(C(=O)N3CCN(c4ccccn4)CC3)CCC(=O)N2c2ccc(OC)cc2)cc1` (stereo not shown), the “hERG current change (%, negative = inhibition) at 10uM” value is -47.3%.

In the case of `O=C(Nc1ccccc1-c1ccccc1)NC1CC2CCCC(C1)N2CCc1ccccc1` (stereo not shown), the “hERG current change (%, negative = inhibition) at 10uM” value is listed as -53.3%.

Regarding `Cc1ccccc1N1CC(O)(c2cccs2)[N+]2=C1CCCC2.[Br-]` (stereo not shown), the “hERG current change (%, negative = inhibition) at 10uM” value is given as -25.9%.

In the case of `Cc1cc(=O)oc2c(C)c(OC(C)C(=O)NC3CCN(Cc4ccccc4)CC3)ccc12` (stereo not shown), the “hERG current change (%, negative = inhibition) at 10uM” value was -48.1%.

As for `CC1CCc2nc3ccc(S(=O)(=O)N4CCC(C(=O)NCc5ccccc5Cl)CC4)cc3c(C(=O)O)c2C1` (stereo not shown), the “hERG current change (%, negative = inhibition) at 10uM” value came out at 7.04%.

Turning to `CCN(CC)c1ccc(/C=N/OCC(=O)Nc2cccc(C)c2)cc1`, the “hERG current change (%, negative = inhibition) at 10uM” value is reported as -2.16%.

Consider `Fc1ccc(-c2nn(-c3ccccc3)cc2CNCc2ccccc2)cc1`, for which the “hERG current change (%, negative = inhibition) at 10uM” value was 1.75%.

Take `COc1ccc(CC(=O)Nc2c(C(N)=O)oc3ccccc23)cc1OC`: the “hERG current change (%, negative = inhibition) at 10uM” value came to 11.4%.

For the molecule `COc1ccc(-c2noc(CCCC(=O)Nc3cccnc3)n2)cc1OC`, the “hERG current change (%, negative = inhibition) at 10uM” value is listed as -6.97%.

As to `CCCNC(=O)NC(=O)CSc1nnc(-c2ccncc2)n1CC`, the “hERG current change (%, negative = inhibition) at 10uM” value is 11.6%.

For the molecule `CCN(CC)CCCN1C(=O)c2oc3ccccc3c(=O)c2C1c1cc(OC)ccc1OC` (stereo not shown), the “hERG current change (%, negative = inhibition) at 10uM” value amounted to -13%.

`CN1CCN(CCCC(=O)c2ccc(F)cc2)CC1.Cl`: the “hERG current change (%, negative = inhibition) at 10uM” value is reported as -14.5%.

In the case of `COc1ccc([C@H]2CC(=O)C=C(c3ccc4c5c(cccc35)CC4)C2)cc1`, the “hERG current change (%, negative = inhibition) at 10uM” value is on record as 16%.

`O=[N+]([O-])c1ccc(-c2ccc(S(=O)(=O)NCCN3CCCC3)cc2)cc1`: the “hERG current change (%, negative = inhibition) at 10uM” value is recorded as -77.7%.

For the molecule `CN(C)c1nc2ccccc2c(N)c1-c1ccccc1.O=C(O)C(=O)O`, the “hERG current change (%, negative = inhibition) at 10uM” value is given as -65.9%.

With `CCc1ccc(OCC(=O)N/N=C\c2ccco2)c([N+](=O)[O-])c1`, the “hERG current change (%, negative = inhibition) at 10uM” value was -67.4%.

Turning to `CCCn1cnc2cc(NCc3cccc(OC)c3O)ccc21`, the “hERG current change (%, negative = inhibition) at 10uM” value is listed as -29.3%.

In the case of `C[C@H](NC(=O)N1CCn2c1nc1ccccc12)C(=O)NCc1ccc(F)cc1`, the “hERG current change (%, negative = inhibition) at 10uM” value is listed as -29.6%.

With `CCC(C)n1c(-c2cccc(S(=O)(=O)N(CC)CC)c2)n[nH]c1=S` (stereo not shown), the “hERG current change (%, negative = inhibition) at 10uM” value was 26.6%.

As to `CC(C)CCCN1C(Nc2ccccc2)=NC[C@@H]1C`, the “hERG current change (%, negative = inhibition) at 10uM” value is -11.4%.

Consider `Cc1ccc(S(=O)(=O)c2nc(C)c3c(n2)CCC3)cc1`, for which the “hERG current change (%, negative = inhibition) at 10uM” value is on record as 3.61%.

Take `COCCCNCCCOc1ccc(Cl)cc1C(C)(C)C`: the “hERG current change (%, negative = inhibition) at 10uM” value is on record as -57.5%.

For `COc1ccccc1CNC(=O)CSc1ccc(Br)cc1`, the “hERG current change (%, negative = inhibition) at 10uM” value is on record as -3.01%.

`Cc1ccc(S(=O)(=O)N(CC(=O)NCCSCc2ccco2)c2ccc(F)cc2)cc1`: the “hERG current change (%, negative = inhibition) at 10uM” value was -28.3%.

Consider `Cl.O=C(c1ccco1)N1CCN(CCCCOc2cccc3ccccc23)CC1`, for which the “hERG current change (%, negative = inhibition) at 10uM” value is listed as -62.4%.

On to `O=[N+]([O-])c1ccc(CSc2nc3ccccc3[nH]2)cc1`, for which the “hERG current change (%, negative = inhibition) at 10uM” value was -54.2%.

As to `COC(=O)C1=C(c2ccc(OC)c(OC)c2)C[C@@H]2CC[C@H]1N2C(=O)NCC1CC1`, the “hERG current change (%, negative = inhibition) at 10uM” value is 15.1%.

As to `COc1ccc(CCNC(=O)C(CC(C)C)NC(N)=O)cc1` (stereo not shown), the “hERG current change (%, negative = inhibition) at 10uM” value is 9.22%.

Consider `COc1cnc(SCc2c(Cl)cccc2Cl)nc1Cl`, for which the “hERG current change (%, negative = inhibition) at 10uM” value is recorded as -1.4%.

For `Cc1onc(-c2c(Cl)cccc2Cl)c1C(=O)NCc1cccs1`, the “hERG current change (%, negative = inhibition) at 10uM” value is -9.65%.

As for `CC(=O)N(CCc1cccc(C)c1)Cc1cc2ccc(C)cc2[nH]c1=O`, the “hERG current change (%, negative = inhibition) at 10uM” value is on record as -19.7%.

Take `CCNC(=O)COC(=O)c1cc(-c2ccccc2)nn1-c1ccccc1`: the “hERG current change (%, negative = inhibition) at 10uM” value is -61.8%.

For `COc1cccc2cc(C(C)N(CCCN3CCOCC3)C(=S)Nc3cccc(C)c3)oc12` (stereo not shown), the “hERG current change (%, negative = inhibition) at 10uM” value is given as 14.8%.

For `Cc1cc(NC(=O)CSc2nnc(-c3cccnc3)n2C2CCCCC2C)no1` (stereo not shown), the “hERG current change (%, negative = inhibition) at 10uM” value came out at 3.83%.

Take `Cc1ccc2c(c1)C1CN(C)CCC1N2S(=O)(=O)c1cc(C(F)(F)F)ccc1Cl` (stereo not shown): the “hERG current change (%, negative = inhibition) at 10uM” value is given as -27.6%.

Turning to `CCOc1ccc(C(CC(=O)O)NC(=O)COc2ccccc2OC)cc1OC` (stereo not shown), the “hERG current change (%, negative = inhibition) at 10uM” value is 26.4%.

Take `O=[N+]([O-])c1cccc(C(=NCc2ccccc2)NO)c1`: the “hERG current change (%, negative = inhibition) at 10uM” value is recorded as 15.9%.

`CC1(C)OC(=O)C(=CNc2cccc(C(=O)O)c2)C(=O)O1`: the “hERG current change (%, negative = inhibition) at 10uM” value is listed as 18.7%.

Turning to `CCCOc1ccc(/C=N/NC(=S)Nc2ccccc2[N+](=O)[O-])c(O)c1`, the “hERG current change (%, negative = inhibition) at 10uM” value was 24.3%.

In the case of `CCOC(=O)c1oc2ccccc2c1CN1CCOCC1.Cl`, the “hERG current change (%, negative = inhibition) at 10uM” value is recorded as -4.56%.
